Calpain2 inh = inhibitors of pig calpain II. purified calpain II, fluorogenic peptide substrate, 30 min. 220,000 tested, 0.37% active. inhibition, % at 16 µM;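 active = inhibition above about 50%, limit read from the data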
HSV augment = increases HSV replication in cells; HSV replication augmentation in cells, fold increase; maximum fold increase; 220,000 tested, 0.005% active; AID 1956; in the data active = maximum fold increase above about 1.5; inconclusive = no clear call, values can overlap the other calls; tested in PC3 cells
Arbovirus inh = blocks arbovirus infection | arbovirus infection cell-based antiviral screen | inhibition, % at 10 µM | 200,000 tested, 0.37% active; in the data active = inhibition above about 30%
ROMK mod = human ROMK K+ channel modulation, primary screen; Tet-inducible ROMK, thallium flux fluorescence; actives lie on both sides; 130,000 tested, 2% active; P48048; B-score at 10 µM;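 active = signal ratio slope over the read window, or its plate-corrected B-score, at least 3 SD from the plate mean, either direction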;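 also: B-score of the F/F0 ratio slope over 7 to 12 s after thallium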
Target sequence (P48048 whole entry, looked up): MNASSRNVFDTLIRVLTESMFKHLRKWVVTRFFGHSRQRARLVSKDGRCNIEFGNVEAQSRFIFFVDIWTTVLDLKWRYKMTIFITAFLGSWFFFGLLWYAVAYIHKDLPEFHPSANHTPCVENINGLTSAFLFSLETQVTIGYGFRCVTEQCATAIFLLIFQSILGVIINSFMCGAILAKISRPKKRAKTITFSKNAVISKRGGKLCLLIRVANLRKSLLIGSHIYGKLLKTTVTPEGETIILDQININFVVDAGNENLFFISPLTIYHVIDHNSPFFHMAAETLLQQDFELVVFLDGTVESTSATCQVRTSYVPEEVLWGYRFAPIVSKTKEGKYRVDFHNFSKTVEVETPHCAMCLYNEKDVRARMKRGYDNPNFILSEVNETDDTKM
Efa HMGR inh = inhibitors of class II HMG-CoA reductase from Enterococcus faecalis | purified E. faecalis HMGR, NADPH absorbance 340 nm kinetic | inhibition, % at 10 µM | 190,000 tested, 0.41% active | AID 1066;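 active = inhibition above a set limit, the median over all tested compounds plus 3 SD, cut at about 9.5% in these data; inconclusive = no clear call, values can overlap the other calls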;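 also: enzyme runs in reverse so mevalonate oxidation gives rising NADPH absorbance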
ROMK hit retest = confirmation of human ROMK potassium channel modulators | shares compounds with ROMK mod | ROMK thallium flux, fluorescence ratio; stronger effect = lower value | normalized thallium flux (F/F0 slope) at 10 µM | 3,000 tested, 54% active;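 active = Flux at 10 µM at least 3 SD below or above vehicle control mean in one or both replicates; inconclusive = no clear call, values can overlap the other calls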
Each line names hits and unclear results; the compound was inactive in the other large screens (follow-up assays come after a bar, where shown). A selection: hits, their analogues and other compounds. The true share with any hit is near 2.1%.

COc1ccc(N=Cc2[nH]c3ccccc3c2O)cc1	none
CCCCC(=NCCc1c(C)[nH]c2ccc(OC)cc12)C1=C(O)CC(c2ccccc2)CC1=O (configuration not stated)	none
CCN(CC)CCCN(C(=O)c1ccco1)c1nc(-c2ccc(C)cc2)cs1	ROMK mod -3.5 | ROMK hit retest 0.057
OCCC1CN(Cc2cc(F)ccc2-n2cccn2)CCN1Cc1ccc(F)cc1 (configuration not stated)	none (no result: Arbovirus inh, ROMK mod, Efa HMGR inh)
CCOc1ccc(C2CC(c3c(O)c4ccccc4oc3=O)=NN2c2ccccc2)cc1OC (configuration not stated)	HSV augment inconclusive, ROMK mod -6.62 | ROMK hit retest 0.0278
CCOC(=O)C1CCN(C(=O)c2cc(C(C)(C)C)nn2Cc2ccccc2)CC1	none (no result: Arbovirus inh, ROMK mod, Efa HMGR inh)
NC(=O)c1ccc(NC(=O)COC(=O)C2CC(=O)N(Cc3ccccc3)C2)cc1 (configuration not stated)	none
COc1ccc2cc(C3OCCO3)c(Cl)nc2c1	none
COc1ccc(-n2c(SCc3nnc(-c4ccccc4)o3)nnc2-c2ccccc2)cc1	none (no result: ROMK mod) | ROMK hit retest 0.0642
COc1ccc(C(=O)NCc2ccc(S(N)(=O)=O)cc2)cc1[N+](=O)[O-]	ROMK mod -13 | ROMK hit retest inactive
CC(=O)N/N=C/c1cc(C)n(-c2ccc(Br)cc2)c1C	none (no result: ROMK mod)
COc1ccc(N=Cc2oc3ccc4ccccc4c3c2O)cc1	ROMK mod -3.5 (no result: HSV augment) | ROMK hit retest 0.053
CCOC(=O)Cc1nn[nH]n1	none
CS(=O)(=O)n1nc(OC(=O)c2cc(Br)ccc2Cl)cc1N	ROMK mod -2.98 | ROMK hit retest 0.0543
O=C(/C=C/c1ccc(Br)o1)Nc1nnc(C2CC2)s1	none (no result: Arbovirus inh, ROMK mod, Efa HMGR inh)
Oc1ccc2cc(Br)ccc2c1CN1CCCC1	none | ROMK hit retest 0.0638
C=CCOc1ccc(Br)cc1CNC(C)(C)C	Efa HMGR inh 22 | ROMK hit retest inactive
COCCNC(=O)Cn1cc(S(=O)(=O)N2CCN(c3ccccc3F)CC2)c2ccccc2c1=O	ROMK mod -2.3 | ROMK hit retest inactive
Cc1cc(Sc2ncnc(N)c2[N+](=O)[O-])ncn1	ROMK mod -0.97 | ROMK hit retest inactive
O=c1/c(=C/c2cn(-c3ccccc3)nc2-c2ccc(F)cc2)sc2nc3ccccc3n12	none (no result: ROMK mod)
C(#CCN1CCOCC1)COCCOC(c1ccccc1)c1ccccc1	ROMK mod 1 | ROMK hit retest inactive
O=C(Cn1cnc2cc([N+](=O)[O-])ccc2c1=O)Nc1cccc2ccccc12	none (no result: Arbovirus inh, ROMK mod, Efa HMGR inh)
CCCCCc1ccc(OCCCC[n+]2ccccc2)c(CCCCC)c1	ROMK mod -4.92 | ROMK hit retest 0.0552
OC(CNCCCCNCC(O)C(F)(F)F)C(F)(F)F (configuration not stated)	ROMK mod 2.7 | ROMK hit retest inactive
Cc1cccc(-n2c(O)c(/C=N/NC(=O)c3ccccc3Cl)c3ccccc3c2=O)n1	none (no result: ROMK mod)
COc1cc(Cl)c(C)cc1NC(=O)c1cc(S(=O)(=O)N(C)C)ccc1N1CCCC1	none (no result: ROMK mod)
CCc1ccc2nc(SCC(=O)Nc3nnc(C)s3)c(C)cc2c1	none | ROMK hit retest inactive
O=C(COCC(=O)NCc1ccccc1)NCc1ccccc1	none
COc1ccc(-c2noc(CSc3nnc(-c4ccncc4)n3-c3ccc(F)cc3)n2)cc1OC	none (no result: ROMK mod) | ROMK hit retest inactive
Cc1cc2oc(=O)cc(Cn3ccnc3)c2cc1C	ROMK mod -6.26 | ROMK hit retest inactive
COc1cccc(N2CCN(c3c(C#N)c(C(F)(F)F)nn3C)CC2)c1	ROMK mod -4.09 | ROMK hit retest 0.0596
COc1ccccc1-c1cc(C(=O)N/N=C/c2sccc2C)c2ccccc2n1	none
CC(C)C(NC(N)=O)C(=O)NC1CCCCC1 (configuration not stated)	none
CCOC(=O)CNc1nc(Cl)c(C#N)s1	none
O=C1NC(c2ccccc2)=C(c2ccc3ccccc3n2)C(c2ccc(F)cc2)N1 (configuration not stated)	ROMK mod -2.99 | ROMK hit retest inactive
O=C(/C=C/c1cn(CC(O)CN2CCCCC2)c2ccccc12)c1ccccc1 (configuration not stated)	none (no result: Arbovirus inh, ROMK mod, Efa HMGR inh) | ROMK hit retest 0.057
CCOc1cc(C)c(S(=O)(=O)NC2CC(C)(C)NC(C)(C)C2)cc1C	ROMK mod -3.55 | ROMK hit retest 0.066
S=c1nc(C2CC2)n(-c2ccccc2)[nH]1	none (no result: Arbovirus inh, ROMK mod, Efa HMGR inh)
CC(/C=N/NC(=O)c1cc(-c2ccncc2)nc2ccccc12)=C\c1ccco1	ROMK mod 3.7 (no result: HSV augment) | ROMK hit retest inactive
CC(=O)Nc1ccc(NC(=O)C(C)Sc2nnc(-c3cccs3)o2)cc1 (configuration not stated)	none (no result: Arbovirus inh, ROMK mod, Efa HMGR inh)
Nc1cc(F)ccc1N1CCCCCC1	none
CC1(C)CC(=O)C(C=NCC2CCN(C(=O)Cc3ccccc3)CC2)=C(O)C1	ROMK mod -3.8 | ROMK hit retest inactive
Cn1c(NCc2ccco2)nc2c1c(=O)n(Cc1ccc(Cl)cc1)c(=O)n2C	none (no result: ROMK mod)
CCN1CCN(CCCN(Cc2cccs2)C(=S)Nc2ccccc2C)CC1	none
C[C@@H]1CCC[C@H](C)N1Cc1nc(Cc2ccccc2Cl)no1	none
COc1ccc(NC(=O)/C(Cl)=C(/Cl)S(=O)(=O)Cc2ccc(C)cc2)cn1	ROMK mod -3.8 | ROMK hit retest inconclusive
COC(=O)C(=N/Nc1ccccc1C(=O)OC)/C(C)=N/O	none (no result: Arbovirus inh, Efa HMGR inh)
O=C(CN1C(=O)c2ccccc2C1=O)N1CCN(c2ccccc2)CC1	none
O=C1CC(N2CCN(Cc3ccc4c(c3)OCO4)CC2)C(=O)N1c1cccc2ccccc12 (configuration not stated)	ROMK mod -3.1 | ROMK hit retest 0.055
O=C(Nc1cccnc1)c1cc(-c2ccccc2O)on1	ROMK mod 3 (no result: Arbovirus inh, Efa HMGR inh) | ROMK hit retest inconclusive
O=C1ON=C(c2ccccc2)/C1=C\c1ccco1	none (no result: Arbovirus inh, ROMK mod, Efa HMGR inh)
Cc1ccc(C2CC(=O)NC(SCc3ccccc3)=C2C#N)cc1 (configuration not stated)	none (no result: ROMK mod) | ROMK hit retest 0.0659
CN1C(=S)N(c2cccnc2)C(=O)/C1=C\c1ccc(N(C)C)cc1	ROMK mod -5.55 | ROMK hit retest 0.0415
CCOc1ccc2nc(NC(=O)C(NS(=O)(=O)c3cccc4nsnc34)C(C)C)sc2c1 (configuration not stated)	none (no result: ROMK mod) | ROMK hit retest 0.056
Cc1cccc(N2C(=O)CC(N3CCN(c4ccccn4)CC3)C2=O)c1 (configuration not stated)	none
Cc1ccc(C(=O)OCC(=O)Nc2ccccc2)cc1NC(=O)c1ccco1	ROMK mod -5.38 | ROMK hit retest inactive
CC(=O)Nc1ccccc1O	none (no result: ROMK mod)
CCN(CC)CCN1C2=C(C(=O)CC(C)(C)C2)C(c2cccc(F)c2)C2=C1CC(C)(C)CC2=O	none
Cc1ccc2[nH]c3c(N4CCN(Cc5ccc6c(c5)OCO6)CC4)ncnc3c2c1	ROMK mod -3.8 (no result: HSV augment) | ROMK hit retest 0.061
C/C(Cc1ccccc1)=N\NC(=O)CNC(=O)COc1cccc(C)c1	none (no result: Arbovirus inh, ROMK mod, Efa HMGR inh)
CC(=O)Nc1nc(C)c(CCC2OCCO2)c(=O)[nH]1	none (no result: Arbovirus inh, Efa HMGR inh)
O=C(Nc1ccccc1C(F)(F)F)N1CCN(c2ccccn2)CC1	none
Clc1c(Cl)c(Cl)c2n[nH]nc2c1Cl	none (no result: Arbovirus inh, ROMK mod, Efa HMGR inh)

Compound activity: PubChem BioAssay, several laboratories
